Bioassay records deposited in PubChem BioAssay by National Center for Advancing Translational Sciences (NCATS).
FLuc modulator = inhibits or activates purified firefly luciferase, miR-21 counter-screen; purified FLuc, Km substrates, luminescence inhibition; Potency, µM (top dose mostly 57.5 µM), for inactives: at the top dose activity change, negative = inhibition, hits mostly inhibitors; 360,000 compounds, 6.9% hits; AID 588342;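 also: plate controls were vehicle for no effect and reference inhibitor for full effect; nearly all actives have a fitted effect of over 55% in size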
Target sequence (P08659 whole entry, looked up): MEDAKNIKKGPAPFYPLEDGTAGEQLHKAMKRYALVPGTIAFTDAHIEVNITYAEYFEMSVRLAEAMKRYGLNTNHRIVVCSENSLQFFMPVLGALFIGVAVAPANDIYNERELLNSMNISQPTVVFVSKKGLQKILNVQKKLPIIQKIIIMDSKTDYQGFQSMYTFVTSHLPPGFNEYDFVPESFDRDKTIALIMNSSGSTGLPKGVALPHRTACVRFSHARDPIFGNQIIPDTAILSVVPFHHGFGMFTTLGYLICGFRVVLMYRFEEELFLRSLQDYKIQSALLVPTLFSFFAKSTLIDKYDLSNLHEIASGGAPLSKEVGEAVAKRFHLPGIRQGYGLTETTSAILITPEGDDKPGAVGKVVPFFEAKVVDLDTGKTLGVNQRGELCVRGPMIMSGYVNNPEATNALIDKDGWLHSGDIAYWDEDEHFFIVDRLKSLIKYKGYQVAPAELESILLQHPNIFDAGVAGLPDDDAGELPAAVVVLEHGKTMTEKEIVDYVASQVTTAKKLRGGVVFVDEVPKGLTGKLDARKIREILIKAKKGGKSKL
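Purified P. pyralis luciferase (10nM final) with 10uM D-luciferin and 10uM ATP (Km levels) in 50mM Tris acetate pH 7.5, 10mM Mg acetate, 0.01% Tween-20, 0.05% BSA; qHTS 6-point titration, ~60 µM downward; luminescence read.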
Rab9 prom act = activators of Rab9 promoter. Potency, µM (highest dose often 9.22 µM), without a hit: at the top dose activation, negative = inhibition, hits mostly activators. Huh7 Rab9 promoter-luciferase reporter, luminescence, 24 h. 320,000 compounds, 2.8% hits; also: % of control where 0% means no effect; nearly all actives have a fitted effect of over 60% in size
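Luciferase signal after 10 min detection reagent at ambient indicates Rab9 promoter upregulation; stably transfected Huh7 cells were treated 24 h with compound in DMSO at 37 °C, 5% CO2.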
ELG1 genotoxic = induces genotoxicity in HEK293T cells with luciferase-tagged ELG1; HEK293T ELG1-luciferase reporter, luminescence, 16 h; Potency, µM (highest dose often 46 µM), inactives show at the top dose activity change, positive = activation, hits mostly activators; 330,000 compounds, 1.3% hits; AID 504466; also: % of control where 0% means no effect; nearly all actives have a fitted effect of over 60% in size
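Screening used a luciferase reporter fused to human ELG1 in HEK293T cells. Luminescence was read on a CCD plate imager after 16 hr exposure and 30 min ONE-Glo incubation.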
SMN2 splice up = increases expression of the SMN2 splice variant | 210,000 compounds, 2.8% hits | HEK293 SMN2-luciferase splicing reporter, luminescence, 30-36 h | Potency, µM (highest dose often 46.1 µM), inactives show at the highest dose activity change, positive = activation, most hits filed as activators; also: % of control where 0% means no effect; nearly all actives have a fitted effect of over 55% in size
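HEK293 cells carry an SMN2 […]–luciferase reporter in which exon 7 inclusion puts luciferase in frame. Cells were plated 10-12 h before compound addition, then incubated 30-36 h at 37C. ONE-Glo luminescence was read; sodium butyrate at 4.5 mM final served as control.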
NPC1 prom act = NPC1 promoter activation. Huh7 NPC1 promoter luciferase reporter, 24 h. Potency, µM (titrated, usually from 9.22 µM), for inactives: at the top dose activation, actives largely listed as activators. 320,000 compounds, 2.4% hits. AID 485313; also: % of control where 0% means no effect; nearly all actives have a fitted effect of over 60% in size
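Stably transfected Huh7 (NPC1 promoter→luciferase), 1500 cells/well in Opti-MEM + 10% FBS, 2 h settle, then compound 24 h at 37 °C. Luminescence after 10 min with Amplite reagent.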
* marks the source's active call; other numbers are inactive results; ? = inconclusive; nt = no result given; ! = not confirmed by another sample; [ ] = remark or other dose. This is a sample that favours compounds with a hit; in the whole collection about 7.5% have one here. Calls follow the shape of the dose curve; as a rule, active = well fitted curve in the direction sought with a large enough effect; inconclusive = small, poorly fitted or top-dose-only effect, or another doubt; inactive = no such curve, though single readings can be large; an effect the other way counts as inactive or inconclusive. Potency is read from the fitted curve at half-maximal effect.

SMILES	FLuc modulator	Rab9 prom act	ELG1 genotoxic	SMN2 splice up	NPC1 prom act
Cc1ccc(-c2cc(-c3ccccc3Cl)[nH]n2)c(O)c1	-29%[2.3 µM]	?	?	13µM*	?
CC(=O)c1ccc(OCc2ccccc2)c(C)c1O	17µM*	4%	?	?	16%
COCCn1c(=O)c(CCc2ccccc2)nc2cnc(Oc3cccc(Cl)c3)nc21	nt	nt	nt	-45%	nt
COc1cc(/C=N/OCC(=O)NC23CC4CC(CC(C4)C2)C3)ccc1OCc1ccccc1	15µM*	16%	11%	nt	11%
COCCNC(=O)c1cc(-c2cccc(OC)c2)on1	12µM*	3.2µM*	?	11µM*	3.5µM*
Cc1cccc(OCCn2c(=O)sc3ccccc32)c1	11µM*	2.8µM*	?	13µM*	?
Cc1c(C(=O)NCc2ccccc2)oc2ccc(S(=O)(=O)N3CCC(C)CC3)cc12	0%	nt	nt	-12%	nt
Cc1nn(C)cc1C(C)NC(=O)c1cc(COc2c(F)cccc2F)on1 (stereo not given)	5%	-2%	3%	nt	-7%
COc1ccccc1CCNC(=O)c1ccc2nc[nH]c2c1	?	2%	5%	nt	1%
O=C(Nc1cccnc1Cl)c1noc2c1CCc1ccccc1-2	?	3.2µM*	27%	nt	2.5µM*
O=C(O)COc1ccccc1/C=N/NC(=O)c1cc(-c2ccccc2)nc2ccccc12	2.7µM*	-2%	0%	nt	0%
Cc1ccc2c(c1)cc1c(=O)n(CC(=O)NCc3ccccn3)nc(C)n12	0%	0%	4%	nt	3%
Cc1c(C(=O)O)oc2c(F)cccc12	-20%	-3%	0%	7%	-3%
Cc1cccc(NC(=O)c2cc3ccccc3o2)c1	3.8µM*	1.4µM*	21µM*	13µM*	1.3µM*
Cc1cc(Cl)ccc1OC(C)C(=O)OCC(=O)Nc1ccc2[nH]c(=O)[nH]c2c1 (stereo not given)	-1%	-1%	-2%	nt	-4%
CCOC(=O)c1ccccc1NC(=O)c1cc2ccccc2o1	?	?	-15%	nt	-2%
CCCn1c(SCc2nc3ccccc3s2)n[nH]c1=O	5.4µM*	3.5µM*	18µM*	?	20%
c1ccc(-c2noc(C3CCC3)n2)nc1	-19%	27%	10%	nt	22%
Cn1cccc1C(=O)OCC(=O)NCCCc1ccccc1	nt	nt	1%	nt	nt
COc1ccccc1N1CCN(C(=O)CCCN2C(=O)c3cccc4cccc(c34)C2=O)CC1	-16%	-5%	-11%	-4%	-2%
O=C(CN1C(=O)NC2(CCCC2)C1=O)Nc1cc(S(=O)(=O)N2CCOCC2)ccc1OCC(F)(F)F	5%	3%	3%	nt	-1%
Cc1cccc(OCCn2nnc3ccccc32)c1C	17µM*	27%	?	nt	?
C=CCN(Cc1cn(C)nc1-c1cccc(Cl)c1)C1CCS(=O)(=O)C1 (stereo not given)	-1%	-4%	1%	nt	-2%
Cc1ccc(Cl)cc1NC(c1ccc(F)cc1)c1nnc(-c2ccccc2)o1 (stereo not given)	-15%	nt	nt	nt	nt
O=C(Nc1ccc2c(c1)OCCO2)NC1CCCCC1	3.8µM*	0.56µM*	1.6µM*	10µM*	0.63µM*
SMILES	FLuc modulator	Rab9 prom act	ELG1 genotoxic	SMN2 splice up	NPC1 prom act
O=C(Nc1cccc(F)c1)Nc1ccc2c(c1)CCC2	3.4µM*	2.5µM*	?	nt	2.5µM*
O=C(CCCc1nc2ccccc2s1)Nc1ccc(N2CCOCC2)cc1	-9%	1%	8%	-2%	0%
O=C(CN1C(=O)c2ccccc2C1=O)NCc1ccccn1	-1%	4%	3%	-29%	-2%
CCCCC/C=C\C\C=C/C=C/C=C/[C@@H](SCC(N)C(=O)O)[C@@H](O)CCCC(=O)O (stereo not given in full)	nt	nt	nt	11%	nt
Cn1cc(C(=O)c2ccccc2)cc1-c1nc2ccccc2n1C	-10%	-6%	-17%	-10%	0%
Cc1[nH]c2ccccc2c1/C=N/NC(=O)CNC(=O)c1ccc2c(c1)OCCO2	?	-2%	-10%	nt	-5%
COc1ccc(/C(N)=N/OC(=O)CSc2ccccc2)cc1	4.8µM*	3.2µM*	?	27%	?
Cc1cc(C)c2cc(C(=O)Nc3ccccc3)[nH]c2c1	?	3.2µM*	?	nt	4.5µM*
Cc1ccc(-n2[nH]c(=O)c3cccnc32)cc1	-15%	8%	3%	4%	7%
C=CC1=C2C=C(C3CC3)N(CCCN(CC)CC)C=C2C(=O)C(C)(OC(=O)c2ccco2)C1=O (stereo not given)	nt	nt	nt	-3%[9.22 µM]	nt
CN(C)CCNC(=O)CCCn1c(=O)c2cccn2c2ccccc21	15µM*	nt	nt	nt	nt
Nc1ccc(Cc2nc3c(ccc4ccccc43)[nH]2)cc1	13µM*	4µM*	?	11%	4µM*
O=C(Nc1cccn(Cc2cccc(F)c2)c1=O)NC1CCCCC1	?	0%	-2%	-19%	0%
COC(=O)[C@H]1C[C@@H]2CC[C@@H](O)C[C@@H]2N1Cc1c(F)cccc1Cl	nt	nt	nt	4%	nt
COc1ccc(C(=O)O/N=C(\N)c2ccc(OC)c(OC)c2)cc1	7.6µM*	?	?	nt	26%
CC(C)(C)c1ccc(-c2noc(CCC(=O)Nc3cccc(Cl)c3)n2)cc1	?	nt	nt	-40%	nt
NC(=S)N/N=C/c1ccc(C23CC4CC(CC(C4)C2)C3)cc1	21µM*	-7%	?	nt	-1%
CCc1ccc(S(=O)(=O)c2cn(Cc3ccc(OC)cc3)c3cc(OC)c(OC)cc3c2=O)cc1	-2%	nt	nt	-5%	nt
CC(C)Cn1c(=S)[nH]c2ccccc2c1=O	-8%	-5%	1%	-15%	3%
COc1ccc(/C=C/C(=O)NC(=S)N2CCN(c3ccccn3)CC2)cc1	13µM*	0%	10%	nt	6%
CCN(CC)C(=O)Cn1cc(C(=O)C(=O)Nc2ccc3c(c2)OCCO3)c2ccccc21	3.4µM*	?	-1%	nt	30%
Cc1ccccc1Nc1c(-c2cccnc2)nc2cccc(C)n12	-4%	-2%	-7%	-81%	-2%
O=C1/C(=C/c2ccccc2[N+](=O)[O-])COc2ccccc21	17µM*	-15%	-21%	-86%	-23%
CCc1ccc2nc3n[nH]c(N)c3cc2c1	4.8µM*	2.8µM*	13µM*	?	?
Nc1c2c(=O)oc(-c3ccccc3)cc2nn1-c1ccccc1	4.8µM*	0.71µM*	?	13µM*	?
O=c1[nH]c(SCc2ccc(Cl)cc2)nc2ccsc12	6µM*	?	11%	?	30%
O=C(Cc1ccc(Cl)cc1)N/N=C1\CCCc2ccccc21	-3%	-6%	-4%	-21%	-6%
O=C(CSc1nnc(NC(=O)c2cccc(Cl)c2)s1)NCC1CCCO1 (stereo not given)	6.7µM*	23%	?	nt	20%
